The record followed here is PubChem BioAssay.

Values without a mark were called inactive. For some of these results: Potency and affinity values are given separately. The source made the active and inactive calls. Unless noted, how the calls were made is not given here.

The nature of assay [1]: antimalarial activity against Dd2 strain (AID 2302;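 active means growth inhibition above 50% at the single 2 µM test dose, taken to imply half-maximal potency below 2 µM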;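 further: 0% = DMSO untreated growth and 100% = chloroquine plus artemisinin killed control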). The note with it: P. falciparum Dd2 in RBCs, LDH growth readout, 72 h; at 2 µM; hits give high values.
The nature of assay [2]: human hepatoma cell viability loss – ATP luminescence, cytotoxicity control for P. falciparum antimalarial project, primary screen (AID 2303;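 active means inhibition above 50%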;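 further: 0% = DMSO wells and 100% = digitonin-killed cells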). The note with it: HepG2 viability, 24-48 h, at 10 µM, hits give high values.
Assay [3] concerns the target L-lactate dehydrogenase (Plasmodium falciparum (isolate CDC / Honduras)) (UniProt Q27743). Description: PfLDH activity inhibition – cell lysate, 3D7 strain, counter-screen for P. falciparum growth inhibition project (AID 2304).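 Further: 0% = vehicle and 100% = reference inhibitor.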 Conditions: P. falciparum 3D7 crude extract, LDH APAD/NBT absorbance; at 2 µM; hits give high values. Background: Counterscreens check selectivity or assay interference.

Assay [4] is described as follows: inhibition of 3D7 malaria parasite growth – strain 3D7 (AID 2306).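 Further: 0% = DMSO wells and 100% = chloroquine plus artemisinin control wells.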 The note with it: P. falciparum 3D7 erythrocytic growth, LDH absorbance, 72 h; at 2 µM; hits give high values.
Assay [5] deals with Calcium-dependent protein kinase 1 (Plasmodium falciparum (isolate 3D7)) (UniProt P62344). Description: PfCDPK1 kinase inhibitors, biochemical, TCAMS library (AID 1159585; cut-off not given, nearly all actives have IC50 up to about 0.98 µM;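 further: inhibitors leave more ATP so luminescence rises with inhibition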). Conditions: recombinant PfCDPK1, Kinase-Glo ATP depletion luminescence.
Sequence of Calcium-dependent protein kinase 1 (Plasmodium falciparum (isolate 3D7)) (P62344 whole entry, looked up): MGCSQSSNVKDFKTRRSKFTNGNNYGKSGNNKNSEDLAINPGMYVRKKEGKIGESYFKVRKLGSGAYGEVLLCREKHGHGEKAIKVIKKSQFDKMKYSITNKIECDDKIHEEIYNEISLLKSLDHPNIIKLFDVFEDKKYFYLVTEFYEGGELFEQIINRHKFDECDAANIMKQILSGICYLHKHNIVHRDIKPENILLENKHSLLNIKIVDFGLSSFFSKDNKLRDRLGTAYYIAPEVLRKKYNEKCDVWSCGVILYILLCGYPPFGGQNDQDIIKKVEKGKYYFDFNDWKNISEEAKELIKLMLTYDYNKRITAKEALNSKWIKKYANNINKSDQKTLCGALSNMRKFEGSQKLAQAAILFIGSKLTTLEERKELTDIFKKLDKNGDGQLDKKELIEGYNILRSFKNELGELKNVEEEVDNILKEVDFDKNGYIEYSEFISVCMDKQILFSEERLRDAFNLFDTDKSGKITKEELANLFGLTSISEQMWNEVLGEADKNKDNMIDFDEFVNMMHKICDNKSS
The target in assay [6] is Plasmodium falciparum protein kinase 6 (PK6, PF3D7_1337100) (UniProt Q8IDW1). Description: PfPK6 kinase inhibitors, biochemical, TCAMS library (AID 1159586). The note with it: recombinant PfPK6, Kinase-Glo ATP depletion luminescence.
Sequence of Plasmodium falciparum protein kinase 6 (PK6, PF3D7_1337100) (Q8IDW1 1-305): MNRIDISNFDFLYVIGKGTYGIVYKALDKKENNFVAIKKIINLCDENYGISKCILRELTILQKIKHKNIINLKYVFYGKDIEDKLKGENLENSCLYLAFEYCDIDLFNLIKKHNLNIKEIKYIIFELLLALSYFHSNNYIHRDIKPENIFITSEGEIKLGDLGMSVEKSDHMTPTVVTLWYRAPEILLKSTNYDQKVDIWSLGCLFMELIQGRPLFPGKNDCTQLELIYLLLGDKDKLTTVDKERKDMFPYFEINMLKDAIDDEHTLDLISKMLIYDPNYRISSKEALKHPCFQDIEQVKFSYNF
In assay [7] the target is Protein kinase 7 (PK7), Plasmodium falciparum 3D7 (PF3D7_0213400) (UniProt Q7YTF7). Description: inhibition of Plasmodium PK7 catalytic activity – biochemical, TCAMS antimalarial set, Kinase-Glo luminescence (AID 1159587). Conditions: recombinant PfPK7, Kinase-Glo ATP depletion luminescence.
Sequence of Protein kinase 7 (PK7), Plasmodium falciparum 3D7 (PF3D7_0213400) (Q7YTF7 1-343): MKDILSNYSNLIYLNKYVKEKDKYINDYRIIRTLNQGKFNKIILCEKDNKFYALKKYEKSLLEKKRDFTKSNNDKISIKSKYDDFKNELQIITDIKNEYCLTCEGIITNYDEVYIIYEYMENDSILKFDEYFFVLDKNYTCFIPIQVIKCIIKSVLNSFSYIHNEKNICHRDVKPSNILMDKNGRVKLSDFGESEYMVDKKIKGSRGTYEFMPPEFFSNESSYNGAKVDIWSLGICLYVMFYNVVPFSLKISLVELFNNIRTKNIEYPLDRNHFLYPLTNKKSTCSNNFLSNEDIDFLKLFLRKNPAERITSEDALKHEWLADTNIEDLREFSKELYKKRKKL
Assay [8] deals with Calcium-dependent protein kinase 4 (Plasmodium falciparum (isolate 3D7)) (UniProt Q8IBS5). Put plainly: PfCDPK4 kinase inhibitors, biochemical, TCAMS library (AID 1159588; cut-off not given, nearly all actives have IC50 up to about 0.91 µM). The note with it: recombinant PfCDPK4, Kinase-Glo ATP depletion luminescence. (In Kinase-Glo more light means more ATP remaining.)
Sequence of Calcium-dependent protein kinase 4 (Plasmodium falciparum (isolate 3D7)) (Q8IBS5 whole entry, looked up): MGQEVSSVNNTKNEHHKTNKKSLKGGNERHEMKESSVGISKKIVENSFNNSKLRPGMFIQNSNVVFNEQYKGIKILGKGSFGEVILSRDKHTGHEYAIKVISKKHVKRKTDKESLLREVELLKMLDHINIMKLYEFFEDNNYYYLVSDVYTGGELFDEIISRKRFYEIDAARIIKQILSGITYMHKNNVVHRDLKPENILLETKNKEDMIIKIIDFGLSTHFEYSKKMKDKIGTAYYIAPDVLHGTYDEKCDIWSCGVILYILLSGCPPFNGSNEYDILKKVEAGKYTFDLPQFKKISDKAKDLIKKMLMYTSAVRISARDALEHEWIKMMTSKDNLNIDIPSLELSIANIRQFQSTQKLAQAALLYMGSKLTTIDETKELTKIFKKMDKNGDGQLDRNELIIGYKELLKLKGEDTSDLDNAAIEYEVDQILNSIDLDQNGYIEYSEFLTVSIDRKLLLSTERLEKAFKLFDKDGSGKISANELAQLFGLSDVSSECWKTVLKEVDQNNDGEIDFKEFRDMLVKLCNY

Sequence of L-lactate dehydrogenase (Plasmodium falciparum (isolate CDC / Honduras)) (Q27743 whole entry, looked up): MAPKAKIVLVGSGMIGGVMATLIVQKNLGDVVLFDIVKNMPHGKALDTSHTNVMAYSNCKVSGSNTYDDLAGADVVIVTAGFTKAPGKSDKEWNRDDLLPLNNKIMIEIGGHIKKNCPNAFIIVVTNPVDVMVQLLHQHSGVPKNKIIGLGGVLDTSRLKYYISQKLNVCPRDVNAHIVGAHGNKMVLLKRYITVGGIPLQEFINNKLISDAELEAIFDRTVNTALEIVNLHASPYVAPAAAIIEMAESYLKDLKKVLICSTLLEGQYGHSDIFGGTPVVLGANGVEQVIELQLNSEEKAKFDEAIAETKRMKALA

Turning to `N=C(N)CCN(Cc1ccc(Cl)cc1)c1ccc(Cl)cc1`, the growth inhibition in assay [1] is 92% (active); in assay [4], 96% (active). Also, the inhibition in assay [2] is 22%; in assay [3], 5%. Also, the outcome in assay [5], in assay [6], in assay [7] and in assay [8] was inactive.

With `Cc1ccc(C(CC(=O)Nc2nccs2)c2ccc(OC(C)C)cc2)cc1` (stereo not given), the growth inhibition in assay [1] was 90% (active); in assay [4] it was 94% (active). The inhibition in assay [2] was 5%; in assay [3] it was 3%. Moreover, the outcome in assay [5], in assay [6], in assay [7] and in assay [8] was inactive.

For `CC1(CCCCN2CCC(c3c[nH]c4cnccc34)CC2)C(=O)Nc2cccc(Cl)c21` (stereo not given), the growth inhibition in assay [1] was -1%; in assay [4], 100% (active). The results for the inhibition in assay [2] and in assay [3] were 26% and 0%, respectively. Further, the result in assay [5], in assay [6], in assay [7] and in assay [8] was inactive.

`COc1ccc(-c2cc(C(F)(F)F)n3ncc(C(=O)Nc4cc(C)ccc4O)c3n2)cc1OC`: the growth inhibition in assay [1] and in assay [4] was 100% (active) each time. For the same compound, the inhibition was 2% in assay [2] and 0% in assay [3]. The result in assay [5], in assay [6], in assay [7] and in assay [8] was inactive.

As to `COc1ccc(CNC2CCN(C)CC2)cc1-c1ccc(S(=O)(=O)NCCN2CCCC2)s1`, the growth inhibition was 1% in assay [1] and 90% (active) in assay [4]. Moreover, the inhibition in assay [2] is 2%; in assay [3] it was -2%. Besides, the outcome in assay [5], in assay [6], in assay [7] and in assay [8] was inactive.

`Cc1ccc(S(=O)(=O)n2nccc2-c2c(-c3ccc(Cl)cc3)noc2C)cc1`: the growth inhibition in assay [1] and in assay [4] was 97% (active) throughout. The inhibition was -1% in assay [2] and -2% in assay [3]. The outcome in assay [5], in assay [6], in assay [7] and in assay [8] was inactive.

Take `Cc1cccc2[nH]c(-c3cccc(-c4ccc(CN5CCC(C(N)=O)CC5)cc4)c3)nc12`: the growth inhibition in assay [1] was 9%; in assay [4] it was 89% (active). For the same compound, the inhibition was -1% in assay [2] and 4% in assay [3]. Also, the result in assay [5], in assay [6], in assay [7] and in assay [8] was inactive.

For `COc1ccc2ncc(F)c(CCN3CC[C@H](NCc4cc(C#N)c5c(c4)OCCO5)[C@H](O)C3)c2c1`, the figures for the growth inhibition in assay [1] and in assay [4] were 47% and 96% (active), respectively. Moreover, the inhibition in assay [2] was 51% (active); in assay [3] it was 2%. In addition, the result in assay [5], in assay [6], in assay [7] and in assay [8] was inactive.

Take `COCCN1CCN(Cc2ccc(-c3cccc(-c4nc5ccccc5[nH]4)c3)cc2)CC1`: the growth inhibition is 10% in assay [1] and 93% (active) in assay [4]. For the same compound, the inhibition was 32% in assay [2] and 0% in assay [3]. For the same compound, the outcome in assay [5], in assay [6], in assay [7] and in assay [8] was inactive.

Turning to `CC1(C)N=C(N)N=C(N)N1c1cccc(Cl)c1`, the growth inhibition in assay [1] and in assay [4] was 96% (active) throughout. Besides, the inhibition in assay [2] is 69% (active); in assay [3], -1%. In addition, the outcome in assay [5], in assay [6], in assay [7] and in assay [8] was inactive.

Consider `CCCCN(CCCC)CCCN(CCCN(CCCC)CCCC)c1cc(C)nc(Nc2ccc(Br)cc2)n1`, for which the growth inhibition is 98% (active) in assay [1] and 99% (active) in assay [4]. Also, the inhibition was 51% (active) in assay [2] and -4% in assay [3]. Also, the result in assay [5], in assay [6], in assay [7] and in assay [8] was inactive.

Regarding `CCN(CC)C(=O)C(=O)c1c[nH]c2ccc(Cl)cc12`, the growth inhibition in assay [1] and in assay [4] was 96% (active) each time. In addition, the inhibition is 1% in assay [2] and 0% in assay [3]. The outcome in assay [5], in assay [6], in assay [7] and in assay [8] was inactive.

Turning to `Cc1ccc(NC(=O)c2ccc3ncccc3c2)cc1OC1CCN(Cc2ccsc2)C1` (stereo not given), the values for the growth inhibition in assay [1] and in assay [4] were 49% and 88% (active), respectively. Also, the inhibition was 5% in assay [2] and -3% in assay [3]. Besides, the result in assay [5], in assay [6], in assay [7] and in assay [8] was inactive.

Take `O=C(Nc1nc(-c2ccccn2)cs1)c1ccc(S(=O)(=O)N2CCc3ccccc32)cc1`: the results for the growth inhibition in assay [1] and in assay [4] were 15% and 89% (active), respectively. Also, the inhibition in assay [2] was 47%; in assay [3], 2%. Further, the result in assay [5], in assay [6], in assay [7] and in assay [8] was inactive.

With `COc1cc(Nc2ncnc3cc(OC)c(OC)cc23)cc([N+](=O)[O-])c1`, the growth inhibition in assay [1] is 6%; in assay [4], 97% (active). Further, the inhibition in assay [2] and in assay [3] was 8% each time. The outcome in assay [5], in assay [6], in assay [7] and in assay [8] was inactive.

Take `CC(C)CC1(C(=O)OC(C)(C)C)CC(C(=O)OC(C)(C)C)C(c2cccs2)N1C(=O)c1ccc(C(C)(C)C)cc1` (stereo not given): the growth inhibition in assay [1] is 100% (active); in assay [4] it was 101% (active). Moreover, the inhibition in assay [2] was 21%; in assay [3] it was -2%. For the same compound, the result in assay [5], in assay [6], in assay [7] and in assay [8] was inactive.

On to `O=C(c1ccccc1)N(Cc1ccccc1-c1ccc(CNCCc2ccccc2)cc1)C1CCN(Cc2ccccc2)CC1`, for which the results for the growth inhibition in assay [1] and in assay [4] were 69% (active) and 95% (active), respectively. Besides, the inhibition in assay [2] was 95% (active); in assay [3] it was -7%. Also, the outcome in assay [5], in assay [6], in assay [7] and in assay [8] was inactive.

As to `CN(C)CCCOC(=O)c1cc2cc(-c3ccccc3)ccc2n1S(=O)(=O)Cc1ccccc1`, the growth inhibition is 70% (active) in assay [1] and 101% (active) in assay [4]. For the same compound, the inhibition in assay [2] was 13%; in assay [3], -5%. Moreover, the result in assay [5], in assay [6], in assay [7] and in assay [8] was inactive.

Take `Cc1cc(N(CCN2CCCCC2)CCN2CCCCC2)nc(Nc2ccc(Cl)cc2)n1`: the growth inhibition in assay [1] is 79% (active); in assay [4] it was 101% (active). Besides, the inhibition in assay [2] was 19%; in assay [3], -4%. Further, the outcome in assay [5], in assay [6], in assay [7] and in assay [8] was inactive.

Regarding `CCC(C)NC(=O)Nc1ccc(-c2cccc(-c3nc4c(C)cccc4[nH]3)c2)cc1` (stereo not given), the growth inhibition is 83% (active) in assay [1] and 102% (active) in assay [4]. The inhibition in assay [2] was 55% (active); in assay [3], 6%. The outcome in assay [5], in assay [6], in assay [7] and in assay [8] was inactive.

In general, inhibition refers to the drop in the measured response relative to a control, in per cent.
